Results: ChEMBL document CHEMBL3988442, “University of Dundee, Small-Polar-MMV Screening Library” (2021)
Out of some 48,000 compounds screened, about 13,000 (27%) showed an effect of 50% or more. The list shows a part of the results.

system: Wolbachia pipientis; assay: Anti-Wolbachia Cell-Based Screen; assay type: functional; design: scale not given: in the data most compounds retested in dose-response had high values; conditions: 5 µM

SMILES	Percent Effect [%]
COC(=O)c1ccoc1CN(C)Cc1cc(OC)c(OC)cc1C	109.7
CN(C)CCCN(C)C1CCN(c2cccc(-c3cscn3)c2)CC1	6.682
Cn1cc(CN2C[C@@H]3COC[C@]3(COCC3CC3)C2)cn1.O=C(O)C(F)(F)F	100.8
CC(=O)N1CCCC2(CCN(C(=O)c3nccnc3N)CC2)C1	-5.274
CCc1nc(CNc2cc(C)nc(-c3cccnc3)n2)cs1	88.21
Cc1cccc(C2(O)CCN(C(=O)c3ccc(N(C)C)cc3)CC2)c1C	-4.914
Cc1nc(CC(=O)N2c3ccccc3OCC2C)cs1 (stereo unspecified)	-16.16
NC(=O)C1CCN(C(=O)NCc2ccccc2Cn2ccnc2)CC1	-2.267
COc1ccc(-c2cnc(N(C)C)nc2C2CNCCO2)cc1.Cl (stereo unspecified)	76.7
CCC(CO)N(Cc1cccs1)C(=O)CSC (stereo unspecified)	-12.18
O=C(O)C(F)(F)F.O=C(O)C(F)(F)F.O=C1COC2(CCN(Cc3cccnc3)CC2)CN1c1ccccc1	95.43
O=C(NC[C@H]1CCCC[C@H]1O)c1cccc2[nH]c(-c3ccco3)nc12	127.5
CN(Cc1n[nH]c2c1CCCC2)c1cc(N2CCOCC2)nc(N)n1	14.47
CS(=O)(=O)CCNCc1ccc(OCc2cscn2)cc1	-7.403
c1cncc(-n2cnnc2CC2CCNCC2)c1	-4.344
CCCc1noc(CCC(=O)N2CCCC2c2ccsc2)n1 (stereo unspecified)	2.757
COc1ncccc1NC(=O)N(C1CC1)C(C)C(C)C (stereo unspecified)	116
Cc1cccnc1NC(=O)C1CCCN(c2cccc(C(F)(F)F)n2)C1 (stereo unspecified)	9.755
O=C1CC(NS(=O)(=O)c2ccc(F)c(Cl)c2)CN1 (stereo unspecified)	135.6
O=C1CCCN1CC1CN(C(=O)C2CCOCC2)Cc2nccn2C1 (stereo unspecified)	-10.76
CCCN1CCCC2(CCN(S(=O)(=O)c3cc(C)nn3CC)C2)C1=O (stereo unspecified)	-15.13

SMILES	Percent Effect [%]
CS(=O)(=O)NC[C@H]1OC[C@@H]2CCN(Cc3ccc(F)cc3)C[C@@H]21.O=C(O)C(F)(F)F	-22.2
CCO[C@@H]1CCN(c2ccc(C)nn2)[C@@H]1Cc1cnn(C)c1	109.6
O=C(NCCCNCC1CNc2ccnn2C1)c1ccccc1 (stereo unspecified)	-22.14
Cc1cnc(C(=O)N2C[C@@H]3CN(CC4CCCC4)CCO[C@@H]3C2)cn1.O=C(O)C(F)(F)F	-8.351
Cc1ccoc1C(=O)NC1CCN(Cc2cccc3c2OCCO3)CC1	4.934
CC(C)c1cc(-c2nn3c(C(C)C)nnc3s2)[nH]n1	-17.87
Cc1nc(CN(C)C2CCN(CC3CCOCC3)C2)no1 (stereo unspecified)	108.1
CN(C)S(=O)(=O)c1cccc(NC(=O)Cc2ccon2)c1	-6.04
CC(C)Cc1cc(CNC(=O)c2ccccc2C2CCNC2)no1 (stereo unspecified)	0.6659
C/N=C1/c2cc3cc(OC)ccc3n2CCN1Cc1ccccc1.Cl	86.74
COc1cc(C(C)NCc2ncccc2C)ccc1SC(F)F (stereo unspecified)	-24.97
CNC(=O)CCN1CCCCCC1c1ccc(C)o1 (stereo unspecified)	-114
CC(C)Nc1ncccc1C(=O)NCc1cnc(N(C)C)n1C	23.22
O=c1cc(-c2ccc(F)cc2)nc2n1CCCCC2	114
CN1CC(c2ccccc2)CC12CCN(C(=O)c1ccncc1)CC2 (stereo unspecified)	-13.44
CC(C)CCN(C(=O)c1cccc(NC(N)=O)c1)C1CC1	-12.61
CSC1(CNc2ncc(Br)cn2)CCOCC1	-8.791
CCC(=O)NC(CC(C)C)c1cccs1 (stereo unspecified)	11.67
O=S1(=O)COCCN1Cc1ccc(Cl)c(F)c1	-18.76
CC(=O)N1[C@H](Cn2cncn2)C[C@@H]2CN(c3ncccn3)CC[C@@H]21	-1.924
CCCNC(=O)C(C)n1nc(-c2ccc(C)o2)cc(N)c1=O (stereo unspecified)	87.57

SMILES	Percent Effect [%]
N#Cc1ccc(C(=O)N2CCOC[C@H](Oc3cnccn3)C2)cc1	-4.484
O=C(CCCn1cncn1)N1CCC2(CCCN(C3CCCC3)C2=O)C1 (stereo unspecified)	-21.81
COCCn1c(=O)n(C)c(=O)c2ccc(C3CCN(C(C)=O)CC3)nc21	55.11
CCn1c(CN2CCCC(O)(c3ccc(F)cc3)CC2)cnc1SC.O=C(O)CC(O)(CC(=O)O)C(=O)O (stereo unspecified)	110.7
COc1ccc(S(=O)(=O)N2CCC(O)(CN(C)C)C2)cc1 (stereo unspecified)	122.7
CCN(CC)C1CCN(c2ncnc3c2CCN(C(=O)C2CC2)C3)C1 (stereo unspecified)	-6.613
O=C(CCc1ccsc1)N1CCCC(n2cncn2)C1 (stereo unspecified)	119.5
Cc1cc(C)n(CC2CCCN2C(=O)c2cccc3[nH]ncc23)n1 (stereo unspecified)	-3.123
Cc1ncsc1CN(C)C(=O)CC1CCOc2ccccc21 (stereo unspecified)	5.103
O=C(NC1CCCC1)N1CCCC(c2nccn2Cc2ccncc2)C1 (stereo unspecified)	-3.815
CN1C(=O)C2(CCN(S(=O)(=O)C3CC3)CC2)c2ccccc21	-8.422
COc1cc(-c2cc(N)ncn2)cc(OC)c1OC	113.5
O=C(C[S+]([O-])Cc1ccc(F)cc1)N1CCc2sccc2C1 (stereo unspecified)	1.066
CC(C)[C@@H]1CN(Cc2ccccc2C#N)C[C@H]1N(C)C	11.57
CC(=O)N(C)c1nc(CN2CCCC2Cn2cncn2)cs1 (stereo unspecified)	102
CCN(CC)S(=O)(=O)NC(C)C(=O)N(C)C (stereo unspecified)	-9.888
CCCNc1ccc(C(=O)NCCc2cccc(Cl)c2)cn1	116.4
CCNc1nnc(SCC(=O)N2CCN(Cc3ccc(Cl)s3)CC2)s1	-3.982
CN(Cc1ccc(C(=O)O)cc1)C(=O)c1sccc1OC(F)F	7.137
